# Data: article PMC7862700, “An all-to-all approach to the identification of sequence-specific readers for epigenetic DNA modifications on cytosine”
# Key:
# Experiment in all cases: DAPPL (digital affinity profiling via proximity ligation, sequencing); 10 mM Tris-HCl pH 7.5, 50 mM NaCl, 1 mM DTT, 4% glycerol, room temperature, 30 min; GST-TFs on glutathione beads, 16-mer random dsDNA library, 0.1% formaldehyde crosslink after washing; high values mean tight binding
# FLI1 = biological target: T1, FLI1 (Homo sapiens, UniProt Q01543 1-452); conditions: protein: recombinant; tags: N-terminal GST; dsDNA, one strand shown
# T1 sequence: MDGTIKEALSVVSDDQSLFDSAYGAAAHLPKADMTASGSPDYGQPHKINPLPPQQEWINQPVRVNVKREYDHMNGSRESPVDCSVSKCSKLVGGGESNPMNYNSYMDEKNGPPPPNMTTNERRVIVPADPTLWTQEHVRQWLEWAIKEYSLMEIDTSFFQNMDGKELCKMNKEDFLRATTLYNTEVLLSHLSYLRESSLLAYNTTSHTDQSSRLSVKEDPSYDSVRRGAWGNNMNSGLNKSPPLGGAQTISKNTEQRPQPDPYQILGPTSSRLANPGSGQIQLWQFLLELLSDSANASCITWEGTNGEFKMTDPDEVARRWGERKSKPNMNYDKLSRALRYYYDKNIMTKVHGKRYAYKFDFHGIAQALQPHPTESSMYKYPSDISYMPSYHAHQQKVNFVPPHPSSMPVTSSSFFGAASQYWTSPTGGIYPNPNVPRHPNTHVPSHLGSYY
# Method in brief: (§1)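 After expression in yeast as GST fusions, human transcription factors were bound to glutathione beads, DNA-barcoded and mixed with a tag-only sample. The pools were incubated with 200 nmole of a 16-mer random double-stranded DNA library in Tris/NaCl/DTT/glycerol buffer (30 min, room temperature), washed and crosslinked with 0.1% formaldehyde. Proximity ligation with BsaI/T4 ligase ran for 1 h at 37 °C, before PCR amplification and sequencing on an Illumina NextSeq500. Binding signal is a hexamer's read frequency for a factor divided by its frequency for the tag-only sample.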
# ELK1 = biological target: T2, ELK1 (Homo sapiens, UniProt P19419 1-428); conditions: protein: recombinant; tags: N-terminal GST; dsDNA, one strand shown
# T2 sequence: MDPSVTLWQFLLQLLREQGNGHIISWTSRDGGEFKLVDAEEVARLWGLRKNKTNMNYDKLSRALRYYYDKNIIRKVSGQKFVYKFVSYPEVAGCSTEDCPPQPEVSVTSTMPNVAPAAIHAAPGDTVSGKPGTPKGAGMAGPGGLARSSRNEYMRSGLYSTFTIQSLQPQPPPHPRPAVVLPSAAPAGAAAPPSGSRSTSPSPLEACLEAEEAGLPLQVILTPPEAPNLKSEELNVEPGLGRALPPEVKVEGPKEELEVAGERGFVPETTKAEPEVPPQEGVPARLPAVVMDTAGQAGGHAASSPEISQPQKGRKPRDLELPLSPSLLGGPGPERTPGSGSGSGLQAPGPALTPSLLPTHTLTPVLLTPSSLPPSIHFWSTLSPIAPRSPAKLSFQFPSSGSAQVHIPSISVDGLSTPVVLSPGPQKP
# Method in brief: as §1
# GABPA = biological target: T3, GABPA (Homo sapiens, UniProt Q06546 1-454); conditions: protein: recombinant; tags: N-terminal GST; dsDNA, one strand shown
# T3 sequence: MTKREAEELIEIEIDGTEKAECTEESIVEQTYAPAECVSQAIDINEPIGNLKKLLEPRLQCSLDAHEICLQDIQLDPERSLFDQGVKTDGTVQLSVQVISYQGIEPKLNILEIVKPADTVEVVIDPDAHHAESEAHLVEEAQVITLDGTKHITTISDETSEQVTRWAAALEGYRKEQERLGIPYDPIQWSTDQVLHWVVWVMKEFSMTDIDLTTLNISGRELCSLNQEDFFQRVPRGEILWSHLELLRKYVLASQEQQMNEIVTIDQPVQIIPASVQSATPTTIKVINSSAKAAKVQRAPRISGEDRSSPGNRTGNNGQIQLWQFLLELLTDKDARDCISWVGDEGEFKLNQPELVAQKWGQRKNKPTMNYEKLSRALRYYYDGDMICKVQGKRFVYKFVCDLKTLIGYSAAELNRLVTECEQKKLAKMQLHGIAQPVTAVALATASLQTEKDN
# Method in brief: as §1
# ERG = biological target: T4, ERG (Homo sapiens, UniProt P11308 1-479); conditions: protein: recombinant; tags: N-terminal GST; dsDNA, one strand shown
# T4 sequence: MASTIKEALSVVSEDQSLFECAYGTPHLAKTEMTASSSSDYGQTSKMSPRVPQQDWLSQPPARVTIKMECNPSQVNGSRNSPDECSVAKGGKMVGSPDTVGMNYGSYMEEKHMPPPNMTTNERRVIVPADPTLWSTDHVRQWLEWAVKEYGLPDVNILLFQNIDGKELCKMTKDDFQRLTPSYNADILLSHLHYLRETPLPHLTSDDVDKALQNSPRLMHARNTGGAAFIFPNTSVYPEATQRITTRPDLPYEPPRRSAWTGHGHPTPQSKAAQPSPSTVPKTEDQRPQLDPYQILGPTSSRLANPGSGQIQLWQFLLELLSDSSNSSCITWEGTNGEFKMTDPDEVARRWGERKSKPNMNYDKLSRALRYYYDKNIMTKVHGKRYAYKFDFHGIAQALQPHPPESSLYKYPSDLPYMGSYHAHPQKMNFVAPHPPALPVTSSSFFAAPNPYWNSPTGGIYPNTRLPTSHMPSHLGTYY
# Method in brief: as §1
# ELF1 = ELF1 (Homo sapiens, UniProt P32519 1-619); conditions: protein: recombinant; tags: N-terminal GST; dsDNA, one strand shown
# Method in brief: as §1
# EHF = biological target: T5, EHF (Homo sapiens, UniProt Q9NZC4 1-300); conditions: protein: recombinant; tags: N-terminal GST; dsDNA, one strand shown
# T5 sequence: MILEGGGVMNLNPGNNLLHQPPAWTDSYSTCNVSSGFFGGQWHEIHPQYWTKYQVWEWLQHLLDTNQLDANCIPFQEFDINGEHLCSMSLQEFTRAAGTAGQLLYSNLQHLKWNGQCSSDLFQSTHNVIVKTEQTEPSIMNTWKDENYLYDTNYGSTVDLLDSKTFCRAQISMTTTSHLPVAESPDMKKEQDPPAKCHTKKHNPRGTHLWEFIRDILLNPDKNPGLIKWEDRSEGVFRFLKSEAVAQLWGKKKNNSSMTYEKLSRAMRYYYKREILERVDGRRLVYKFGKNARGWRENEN
# Method in brief: as §1
# SPI1 = SPI1 (Homo sapiens, UniProt P17947 1-270); conditions: protein: recombinant; tags: N-terminal GST; dsDNA, one strand shown
# Method in brief: as §1
# SPIB = SPIB (Homo sapiens, UniProt Q01892 1-262); conditions: protein: recombinant; tags: N-terminal GST; dsDNA, one strand shown
# Method in brief: as §1
# ELK3 = biological target: T6, ELK3 (Homo sapiens, UniProt P41970 1-407); conditions: protein: recombinant; tags: N-terminal GST; dsDNA, one strand shown
# T6 sequence: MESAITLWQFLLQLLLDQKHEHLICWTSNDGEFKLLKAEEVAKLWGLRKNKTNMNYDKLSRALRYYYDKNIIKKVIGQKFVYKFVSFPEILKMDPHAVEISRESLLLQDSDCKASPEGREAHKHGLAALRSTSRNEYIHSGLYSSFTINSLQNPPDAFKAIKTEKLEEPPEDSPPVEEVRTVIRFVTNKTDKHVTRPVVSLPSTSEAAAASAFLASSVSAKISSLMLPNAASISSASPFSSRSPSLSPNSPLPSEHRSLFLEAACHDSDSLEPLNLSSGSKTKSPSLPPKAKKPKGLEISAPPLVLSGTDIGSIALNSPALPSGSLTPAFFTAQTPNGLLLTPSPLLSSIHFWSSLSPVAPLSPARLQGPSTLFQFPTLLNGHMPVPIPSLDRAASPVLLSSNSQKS
# Method in brief: as §1
# FEV = biological target: T7, FEV (Homo sapiens, UniProt Q99581 1-238); conditions: protein: recombinant; tags: N-terminal GST; dsDNA, one strand shown
# T7 sequence: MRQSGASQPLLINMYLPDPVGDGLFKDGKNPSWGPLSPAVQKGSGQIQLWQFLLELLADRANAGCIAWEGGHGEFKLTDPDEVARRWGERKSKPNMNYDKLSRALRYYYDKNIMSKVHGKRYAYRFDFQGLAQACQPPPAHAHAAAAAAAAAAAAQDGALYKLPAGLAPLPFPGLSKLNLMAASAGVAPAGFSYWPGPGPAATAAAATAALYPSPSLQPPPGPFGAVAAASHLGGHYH
# Method in brief: as §1
# ETV5 = ETV5 (Homo sapiens, UniProt P41161 1-510); conditions: protein: recombinant; tags: N-terminal GST; dsDNA, one strand shown
# Method in brief: as §1
# HSF1 = HSF1 (Homo sapiens, UniProt Q00613 1-529); conditions: protein: recombinant; tags: N-terminal GST; chain copies: 3; dsDNA, one strand shown
# Method in brief: as §1
# SPIC = biological target: T8, SPIC (Homo sapiens, UniProt Q8N5J4 1-248); conditions: protein: recombinant; tags: N-terminal GST; dsDNA, one strand shown
# T8 sequence: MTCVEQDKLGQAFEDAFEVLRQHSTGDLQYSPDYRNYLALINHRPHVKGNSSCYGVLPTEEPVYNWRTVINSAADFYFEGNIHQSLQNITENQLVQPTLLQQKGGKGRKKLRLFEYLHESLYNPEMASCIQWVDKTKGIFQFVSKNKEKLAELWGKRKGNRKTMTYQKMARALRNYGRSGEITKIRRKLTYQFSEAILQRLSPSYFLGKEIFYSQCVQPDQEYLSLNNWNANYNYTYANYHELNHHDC
# Method in brief: as §1
# ELF4 = ELF4 (Homo sapiens, UniProt Q99607 1-663); conditions: protein: recombinant; tags: N-terminal GST; dsDNA, one strand shown
# Method in brief: as §1
# ELK4 = biological target: T9, ELK4 (Homo sapiens, UniProt P28324-2 1-405); conditions: protein: recombinant; tags: N-terminal GST; dsDNA, one strand shown
# T9 sequence: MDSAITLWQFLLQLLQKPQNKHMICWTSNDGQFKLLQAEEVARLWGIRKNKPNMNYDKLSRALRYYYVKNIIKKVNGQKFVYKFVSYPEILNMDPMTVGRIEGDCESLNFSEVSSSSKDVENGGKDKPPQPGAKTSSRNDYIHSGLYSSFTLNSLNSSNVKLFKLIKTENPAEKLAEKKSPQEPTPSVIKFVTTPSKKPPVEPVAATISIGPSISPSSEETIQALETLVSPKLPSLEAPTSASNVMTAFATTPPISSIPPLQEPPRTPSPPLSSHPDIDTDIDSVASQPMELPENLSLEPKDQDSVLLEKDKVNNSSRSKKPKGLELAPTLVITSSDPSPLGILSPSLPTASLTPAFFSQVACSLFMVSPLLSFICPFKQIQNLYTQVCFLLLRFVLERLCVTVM
# Method in brief: as §1
# ETV2 = biological target: T10, ETV2 (Homo sapiens, UniProt O00321 1-342); conditions: protein: recombinant; tags: N-terminal GST; dsDNA, one strand shown
# T10 sequence: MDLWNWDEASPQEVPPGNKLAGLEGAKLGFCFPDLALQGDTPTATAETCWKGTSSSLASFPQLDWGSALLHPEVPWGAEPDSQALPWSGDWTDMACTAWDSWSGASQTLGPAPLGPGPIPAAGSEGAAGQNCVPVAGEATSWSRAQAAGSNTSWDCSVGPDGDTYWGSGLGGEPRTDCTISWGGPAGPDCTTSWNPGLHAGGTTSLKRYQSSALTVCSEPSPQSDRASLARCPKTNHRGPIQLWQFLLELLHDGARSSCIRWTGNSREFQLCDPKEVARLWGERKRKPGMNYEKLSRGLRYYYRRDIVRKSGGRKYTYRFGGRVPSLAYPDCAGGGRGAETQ
# Method in brief: as §1
# ELF3 = biological target: T11, ELF3 (Homo sapiens, UniProt P78545 1-371); conditions: protein: recombinant; tags: N-terminal GST; dsDNA, one strand shown
# T11 sequence: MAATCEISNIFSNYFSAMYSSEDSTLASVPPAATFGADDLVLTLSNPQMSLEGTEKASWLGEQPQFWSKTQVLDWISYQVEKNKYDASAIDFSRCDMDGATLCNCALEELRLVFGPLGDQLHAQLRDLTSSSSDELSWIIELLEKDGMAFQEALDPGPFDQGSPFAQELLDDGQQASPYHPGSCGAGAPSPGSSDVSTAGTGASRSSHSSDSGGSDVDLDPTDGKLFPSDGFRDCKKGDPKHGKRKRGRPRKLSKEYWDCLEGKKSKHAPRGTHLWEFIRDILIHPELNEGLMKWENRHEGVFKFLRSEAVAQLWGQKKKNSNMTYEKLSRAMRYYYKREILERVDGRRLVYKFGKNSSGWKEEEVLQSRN
# Method in brief: as §1
# CRX = CRX (Homo sapiens, UniProt O43186 1-299); conditions: protein: recombinant; tags: N-terminal GST; dsDNA, one strand shown
# Method in brief: as §1
# ETV1 = ETV1 (Homo sapiens, UniProt P50549 1-477); conditions: protein: recombinant; tags: N-terminal GST; dsDNA, one strand shown
# Method in brief: as §1
# Sequence of ETV1 (P50549 whole entry): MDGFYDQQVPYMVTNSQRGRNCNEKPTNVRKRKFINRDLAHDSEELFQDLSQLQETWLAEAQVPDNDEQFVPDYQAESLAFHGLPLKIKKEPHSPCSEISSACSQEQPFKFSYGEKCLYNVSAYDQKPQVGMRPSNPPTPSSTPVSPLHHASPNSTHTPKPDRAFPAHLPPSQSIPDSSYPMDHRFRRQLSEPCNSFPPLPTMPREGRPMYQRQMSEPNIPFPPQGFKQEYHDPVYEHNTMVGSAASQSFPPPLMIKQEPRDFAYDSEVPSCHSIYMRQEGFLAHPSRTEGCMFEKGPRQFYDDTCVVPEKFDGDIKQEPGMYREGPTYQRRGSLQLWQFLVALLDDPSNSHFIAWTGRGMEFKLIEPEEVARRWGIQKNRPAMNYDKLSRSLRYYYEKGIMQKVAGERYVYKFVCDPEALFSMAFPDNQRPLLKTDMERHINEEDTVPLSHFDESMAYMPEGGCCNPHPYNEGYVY
# Sequence of CRX (O43186 whole entry): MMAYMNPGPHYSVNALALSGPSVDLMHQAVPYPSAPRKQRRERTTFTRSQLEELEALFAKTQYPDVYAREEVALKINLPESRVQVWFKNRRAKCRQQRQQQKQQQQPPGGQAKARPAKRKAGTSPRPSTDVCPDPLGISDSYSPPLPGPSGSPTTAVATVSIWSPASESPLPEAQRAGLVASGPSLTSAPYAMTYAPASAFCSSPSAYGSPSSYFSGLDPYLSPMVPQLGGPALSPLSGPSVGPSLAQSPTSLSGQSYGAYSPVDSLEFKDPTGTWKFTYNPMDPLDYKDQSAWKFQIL
# Sequence of ELF1 (P32519 whole entry): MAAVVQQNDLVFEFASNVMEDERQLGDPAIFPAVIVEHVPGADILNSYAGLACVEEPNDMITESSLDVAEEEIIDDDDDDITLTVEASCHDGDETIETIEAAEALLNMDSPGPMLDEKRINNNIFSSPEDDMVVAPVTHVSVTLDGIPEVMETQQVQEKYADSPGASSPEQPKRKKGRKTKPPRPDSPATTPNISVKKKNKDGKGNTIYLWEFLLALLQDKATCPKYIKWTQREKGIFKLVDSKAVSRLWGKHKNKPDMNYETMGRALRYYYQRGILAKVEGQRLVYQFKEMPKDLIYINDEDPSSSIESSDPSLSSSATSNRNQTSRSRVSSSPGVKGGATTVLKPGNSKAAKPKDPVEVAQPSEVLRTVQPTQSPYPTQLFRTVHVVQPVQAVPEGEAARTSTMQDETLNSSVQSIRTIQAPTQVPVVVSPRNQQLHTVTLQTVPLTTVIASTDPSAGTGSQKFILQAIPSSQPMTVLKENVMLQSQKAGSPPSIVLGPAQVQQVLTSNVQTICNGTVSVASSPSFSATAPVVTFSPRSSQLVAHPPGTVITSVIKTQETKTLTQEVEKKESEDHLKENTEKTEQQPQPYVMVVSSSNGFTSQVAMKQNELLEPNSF
# Sequence of ETV5 (P41161 whole entry): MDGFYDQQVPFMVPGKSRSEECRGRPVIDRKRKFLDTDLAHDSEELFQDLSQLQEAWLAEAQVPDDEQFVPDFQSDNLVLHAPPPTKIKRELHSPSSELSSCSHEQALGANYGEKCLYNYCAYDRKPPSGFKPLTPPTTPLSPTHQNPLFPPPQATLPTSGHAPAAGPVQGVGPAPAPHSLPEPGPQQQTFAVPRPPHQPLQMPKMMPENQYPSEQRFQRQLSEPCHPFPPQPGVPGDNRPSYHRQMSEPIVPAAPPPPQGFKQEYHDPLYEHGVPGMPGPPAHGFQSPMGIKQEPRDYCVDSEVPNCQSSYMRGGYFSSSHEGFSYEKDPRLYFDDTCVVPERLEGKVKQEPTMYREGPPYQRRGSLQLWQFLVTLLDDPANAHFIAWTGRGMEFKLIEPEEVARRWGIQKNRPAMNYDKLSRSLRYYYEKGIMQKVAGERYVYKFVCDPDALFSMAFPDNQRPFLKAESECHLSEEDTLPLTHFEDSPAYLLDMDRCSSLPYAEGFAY
# Sequence of ELF4 (Q99607 whole entry): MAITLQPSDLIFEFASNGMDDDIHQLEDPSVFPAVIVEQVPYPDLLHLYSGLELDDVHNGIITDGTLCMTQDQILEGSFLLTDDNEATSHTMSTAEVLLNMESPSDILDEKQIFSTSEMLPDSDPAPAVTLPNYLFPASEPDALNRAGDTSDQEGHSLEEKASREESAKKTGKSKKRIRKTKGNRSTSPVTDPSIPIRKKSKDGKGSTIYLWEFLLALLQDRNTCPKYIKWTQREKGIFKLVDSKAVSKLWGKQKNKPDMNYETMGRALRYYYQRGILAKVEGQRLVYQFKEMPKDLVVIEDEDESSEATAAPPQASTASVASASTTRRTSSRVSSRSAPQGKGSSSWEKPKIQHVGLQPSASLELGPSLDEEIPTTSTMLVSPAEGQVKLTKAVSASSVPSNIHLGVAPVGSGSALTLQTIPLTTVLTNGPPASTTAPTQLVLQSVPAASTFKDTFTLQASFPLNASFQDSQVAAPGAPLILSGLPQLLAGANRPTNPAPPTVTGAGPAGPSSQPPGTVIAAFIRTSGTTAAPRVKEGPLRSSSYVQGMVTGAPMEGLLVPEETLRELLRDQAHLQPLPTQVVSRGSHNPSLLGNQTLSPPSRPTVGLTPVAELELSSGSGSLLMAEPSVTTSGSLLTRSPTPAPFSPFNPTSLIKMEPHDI
# Sequence of HSF1 (Q00613 whole entry): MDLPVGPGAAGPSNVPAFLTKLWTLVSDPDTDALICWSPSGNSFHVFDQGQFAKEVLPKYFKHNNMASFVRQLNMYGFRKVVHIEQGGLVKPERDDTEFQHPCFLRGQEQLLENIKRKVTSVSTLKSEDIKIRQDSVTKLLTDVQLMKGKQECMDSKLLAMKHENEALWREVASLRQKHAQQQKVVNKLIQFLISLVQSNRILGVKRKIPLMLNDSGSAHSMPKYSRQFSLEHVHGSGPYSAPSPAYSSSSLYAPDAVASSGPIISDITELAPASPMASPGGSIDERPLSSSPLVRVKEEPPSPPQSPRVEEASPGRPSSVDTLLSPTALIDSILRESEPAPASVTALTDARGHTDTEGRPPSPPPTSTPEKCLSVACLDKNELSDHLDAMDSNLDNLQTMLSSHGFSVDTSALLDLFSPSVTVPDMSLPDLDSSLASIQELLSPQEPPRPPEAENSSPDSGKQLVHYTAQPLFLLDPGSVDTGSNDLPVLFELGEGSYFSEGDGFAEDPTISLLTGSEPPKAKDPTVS
# Sequence of SPIB (Q01892 whole entry): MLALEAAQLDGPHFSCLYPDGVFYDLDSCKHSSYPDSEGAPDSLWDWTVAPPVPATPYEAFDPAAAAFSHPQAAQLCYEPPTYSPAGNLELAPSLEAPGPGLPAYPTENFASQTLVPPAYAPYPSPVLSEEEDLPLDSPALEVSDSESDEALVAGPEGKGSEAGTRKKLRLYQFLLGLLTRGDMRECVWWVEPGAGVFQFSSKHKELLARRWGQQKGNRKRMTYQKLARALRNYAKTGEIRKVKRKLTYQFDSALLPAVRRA
sequence,measurement,setting,value
TTCCCT,binding signal,FLI1,"1.81 fold enrichment (6-mer frequency, TF over GST control)"
same,binding signal,ELK1,"1.67 fold enrichment (6-mer frequency, TF over GST control)"
same,binding signal,GABPA,"1.72 fold enrichment (6-mer frequency, TF over GST control)"
same,binding signal,ERG,"1.72 fold enrichment (6-mer frequency, TF over GST control)"
same,binding signal,ELF1,"1.68 fold enrichment (6-mer frequency, TF over GST control)"
same,binding signal,EHF,"1.68 fold enrichment (6-mer frequency, TF over GST control)"
same,binding signal,SPI1,"2.23 fold enrichment (6-mer frequency, TF over GST control)"
same,binding signal,SPIB,"1.9 fold enrichment (6-mer frequency, TF over GST control)"
same,binding signal,ELK3,"1.8 fold enrichment (6-mer frequency, TF over GST control)"
same,binding signal,FEV,"1.64 fold enrichment (6-mer frequency, TF over GST control)"
same,binding signal,ETV5,"1.69 fold enrichment (6-mer frequency, TF over GST control)"
same,binding signal,HSF1,"1.52 fold enrichment (6-mer frequency, TF over GST control)"
same,binding signal,SPIC,"1.84 fold enrichment (6-mer frequency, TF over GST control)"
same,binding signal,ELF4,"1.79 fold enrichment (6-mer frequency, TF over GST control)"
same,binding signal,ELK4,"1.65 fold enrichment (6-mer frequency, TF over GST control)"
same,binding signal,ETV2,"1.62 fold enrichment (6-mer frequency, TF over GST control)"
same,binding signal,ELF3,"1.57 fold enrichment (6-mer frequency, TF over GST control)"
same,binding signal,CRX,"1.31 fold enrichment (6-mer frequency, TF over GST control)"
same,binding signal,ETV1,"1.68 fold enrichment (6-mer frequency, TF over GST control)"
